PubChem BioAssay (NCATS)
Several values for one entry are separate records, joined by “and”; a condition that tells them apart may be missing. Identical values can stand only once. Inconclusive results are not listed. Activity calls are given as the source filed them. Unless noted, calls come from the whole dose curve; as a rule, active = well fitted curve in the direction sought with a large enough effect; inconclusive = small, poorly fitted or top-dose-only effect, or another doubt; inactive = no such curve, though single readings can be large; an effect the other way counts as inactive or inconclusive.

Legend:
[1] = Cell Viability - BJ (AID 421; calls by dose curve;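 note: potency is the fitted concentration of half-maximal effect; cells exposed to compound for 40 hours at 37 °C before readout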); conditions: BJ fibroblast viability, qHTS
How it was run: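 Luminescent ATP signal (CellTiter-Glo, 20 min at room temperature) served as the read-out of viable BJ cells after 40 hours of compound treatment. Responses were scaled between DMSO and 100 uM tamoxifen, and AC50 values were obtained by Hill modeling.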

[2] = Cell Viability - Jurkat (AID 426;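 active = dose-dependent loss of cell ATP signal giving a full or clear fitted curve, ranked by lower potency value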; note: potency is the fitted concentration of half-maximal effect); conditions: qHTS
How it was run: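 Jurkat (clone E6-1, human T-cell leukemia) cells, 5000/well in complete medium, were exposed to compound for 40 hr at 37 °C. Viability was read as intracellular ATP by CellTiter-Glo luminescence; AC50 came from Hill fits of concentration-response data.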

[3] = Cell Viability - Hek293 (AID 427;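 active = compounds whose dose-response curve shows a full or clear partial loss of cell viability, called from curve shape rather than a numeric limit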;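 note: potency is the fitted concentration of half-maximal effect; cells exposed to compound for 40 hours at 37 °C before reading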); conditions: qHTS
How it was run: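 Luminescent ATP read-out (CellTiter-Glo, 20 min RT) after 40 hr compound exposure at 37 °C in complete medium. Signal normalized to DMSO (basal) and 100 uM tamoxifen (100% inhibition); concentration-response fitted with the standard Hill equation to give AC50.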

[4] = Cell Viability - MRC5 (AID 434; calls by dose curve;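 note: potency is the fitted concentration of half-maximal effect; potency reflects cytotoxicity seen as loss of intracellular ATP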); conditions: MRC5 lung fibroblast viability, qHTS
How it was run: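 qHTS cytotoxicity in human lung fibroblast MRC5 cells; 40 hr treatment, 37 °C; cellular ATP by luciferase luminescence; DMSO = 0%, 100 uM tamoxifen = 100% inhibition; Hill-fit AC50.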

[5] = Cell Viability - Mesenchymal (AID 546); conditions: mesenchymal cells viability, qHTS; series mostly up to 91.7 µM;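 note: cells exposed to compound for 40 hours before reading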
How it was run: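 AC50 values reflect the drop in intracellular ATP in a human kidney mesenchymal line derived from normal glomeruli. Treatment lasts 40 hr at 37 °C in complete medium, and the signal comes from CellTiter-Glo luminescence.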

[6] = Cellular Toxicity (caspase-3) SHSY5Y (AID 657); conditions: SH-SY5Y caspase-3 activation, DMSO zero, 10 µM staurosporine = 100%; series mostly up to 91.7 µM
How it was run: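 SH-SY5Y human neuroblastoma cells, 1500/well, exposed to compound for 16 hours at 37 °C in complete medium. Caspase-3/7 activity read by Caspase-Glo luminescence after 1 hr at room temperature, normalized to DMSO and 10 uM staurosporine; AC50 from Hill fit.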

[7] = Cellular Toxicity (caspase-3) MRC-5 (AID 659); conditions: MRC-5 cells, luminescence, normalized: DMSO 0%, 10 µM staurosporine 100%; series mostly up to 91.7 µM
How it was run: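 Concentration-dependent caspase 3/7 activation is measured in human normal lung fibroblasts (MRC-5) following 16-hour treatment. AC50 values come from standard Hill-equation modeling of luminescence normalized to DMSO and 10 uM staurosporine.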

[8] = Cellular Toxicity (caspase-3) Mesangial (AID 660); conditions: mesangial cells, normalized: DMSO 0%, 100 µM tamoxifen 100%; series mostly up to 91.7 µM;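 note: cells exposed to compound for 16 h before the caspase read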
How it was run: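 Human renal glomerular mesangial cells (1000/well) were treated with compounds for 16 h at 37 °C in complete medium, then caspase 3/7 activity was read by Caspase-Glo luminescence. Data were normalized to DMSO and 100 uM tamoxifen; AC50 from Hill fits.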

[9] = Cellular Toxicity (caspase-3) SK-N-SH (AID 661); conditions: SK-N-SH caspase-3 activation, qHTS; series mostly up to 91.7 µM
How it was run: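 SK-N-SH human neuroblastoma cells (1500/well) were treated with compounds for 16 hr at 37 °C in complete medium; caspase 3/7 activity was read by Caspase-Glo luminescence. AC50 came from Hill fits of data normalized to DMSO and 10 uM staurosporine.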

[10] = Cellular Toxicity (caspase-3) Hek293 (AID 664); conditions: HEK293 caspase-3 activation, DMSO = 0%, 100 µM tamoxifen = 100%; at 92.2 µM (top of the series);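 note: cells exposed to compound for 16 h at 37 °C before readout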
How it was run: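 HEK293 cells were exposed to compounds in complete medium for 16 hr at 37 °C, then caspase-3/7 activity was read by Caspase-Glo 3/7 luminescence after 20 min at room temperature. Data normalized to DMSO and 100 uM tamoxifen; AC50 from Hill fits.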

[11] = Cellular Toxicity (caspase-3) N2a (AID 665); conditions: N2a cells, luminescence, normalized: DMSO 0%, 10 µM staurosporine 100%; series mostly up to 92.2 µM;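 note: compound exposure lasted 16 h at 37 °C before readout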
How it was run: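 Mouse N2a neuroblastoma cells (1500/well) were treated with compounds for 16 h at 37 °C, then caspase-3/7 activity was read by Caspase-Glo luminescence after 1 h at room temperature. Data were normalized to DMSO and 10 uM staurosporine; AC50 from Hill fits.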

[12] = Cell Viability - LYMP1-002 - Assay at 16 hr (AID 948); conditions: LYMP1-002 lymphoblastoid cell viability; series mostly up to 92.2 µM;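 note: 0% = DMSO alone and full effect = 92 µM tetraoctylammonium bromide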
How it was run: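 LYMP1-002 human lymphoblastoid cells, 2500/well, were treated with compounds for 16 hr at 37 C in complete medium. Viability was read as intracellular ATP by CellTiter-Glo luminescence, and AC50 was derived from a Hill fit to concentration-response data.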

[13] = MultiTox-Fluor Cytotoxicity Assay - LYMP1-003 - Dead Cells (AID 961); conditions: LYMP1-003 lymphoblastoid cells, dead-cell protease fluorescence; series mostly up to 92.2 µM;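 note: 0% = DMSO and 100% = tetraoctylammonium bromide; nearly all actives have a fitted effect of over 70% in size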
How it was run: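 Human lymphoblastoid LYMP1-003 cells (2500/well) were treated with compounds for 16 hr at 37 C in complete medium. Dead-cell protease release was read by bis-AAF-R110 fluorescence (Ex/Em 485/520). AC50 came from Hill fits, normalized to DMSO and 15 uM tetraoctylammonium bromide.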

[14] = MultiTox-Fluor Cytotoxicity Assay - LYMP1-003 - Live Cells (AID 962); conditions: LYMP1-003 lymphoblastoid cells, MultiTox-Fluor live-cell protease fluorescence; series mostly up to 92.2 µM;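 note: 0% = DMSO only and full loss = 92 µM tetraoctylammonium bromide; cytotoxic hits lower the live-cell protease signal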
How it was run: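 LYMP1-003 human lymphoblastoid cells (2500/well) in complete medium were preincubated 5 hr at 37 C, then exposed to compounds for 16 hr at 37 C. Live-cell protease cleavage of GF-AFC read by fluorescence (Ex/Em 405/510); AC50 from Hill fits.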

[15] = Cell Viability - LYMP1-003 - Assay at 24 hr (AID 963); conditions: LYMP1-003 lymphoblastoid cell viability; series mostly up to 92.2 µM;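 note: plate controls were DMSO only for no effect and tetraoctylammonium bromide positive control for full effect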
How it was run: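 Human lymphoblastoid LYMP1-003 cells (2500/well) were rested 5 hr at 37 C, then exposed to compounds in complete medium for 24 hr at 37 C. Cellular ATP was quantified by CellTiter-Glo luminescence, and AC50 values came from Hill fits of concentration-response data.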

[16] = Cell Viability - LYMP2-008 (AID 980); conditions: LYMP2-008 lymphoblastoid cell viability, qHTS; series mostly up to 92.2 µM; note: % is set by controls: 0 for no effect and ±100 for the full control effect; nearly all actives have a fitted effect of over 60% in size
How it was run: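 Human lymphoblastoid cells (2500/well) were plated, held 5 hr at 37 C, then exposed to compounds for 24 hr at 37 C in complete medium. Intracellular ATP was read by CellTiter-Glo luminescence; AC50 from Hill-fitted concentration-response.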

[17] = qHTS Assay for Identification of Small Molecule Inducers of Hypoxia Response (AID 2120; active = well fitted curve in the direction sought with a large enough effect in the signal ratio, with a control signal flat, not every such curve was filed as active; the % refers to the signal ratio; note: 0% is about no effect); conditions: hypoxia response reporter cells, beta-lactamase ratio readout; series mostly up to 104 µM
How it was run: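 HRE-beta-lactamase reporter in CellSensor HRE-bla ME-180 cells, 2500 cells/well in Opti-MEM with 0.5% dialyzed FBS; compounds tested as titration series, 17 h at 37 degrees C. CCF4 substrate 2.5 h at room temperature; AC50 from 460/530 nm ratio.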

[18] = molecular target: Peroxisome proliferator-activated receptor alpha (Homo sapiens) (UniProt Q07869); test: qHTS assay for small molecule agonists of the peroxisome proliferator-activated receptor alpha (PPARalpha) signaling pathway (AID 651778); conditions: PathHunter PPARalpha complementation, chemiluminescence, 6 h; active compounds read high; note: % of control where 0% means no effect
Chain of Peroxisome proliferator-activated receptor alpha (Homo sapiens) (Q07869 whole entry, looked up): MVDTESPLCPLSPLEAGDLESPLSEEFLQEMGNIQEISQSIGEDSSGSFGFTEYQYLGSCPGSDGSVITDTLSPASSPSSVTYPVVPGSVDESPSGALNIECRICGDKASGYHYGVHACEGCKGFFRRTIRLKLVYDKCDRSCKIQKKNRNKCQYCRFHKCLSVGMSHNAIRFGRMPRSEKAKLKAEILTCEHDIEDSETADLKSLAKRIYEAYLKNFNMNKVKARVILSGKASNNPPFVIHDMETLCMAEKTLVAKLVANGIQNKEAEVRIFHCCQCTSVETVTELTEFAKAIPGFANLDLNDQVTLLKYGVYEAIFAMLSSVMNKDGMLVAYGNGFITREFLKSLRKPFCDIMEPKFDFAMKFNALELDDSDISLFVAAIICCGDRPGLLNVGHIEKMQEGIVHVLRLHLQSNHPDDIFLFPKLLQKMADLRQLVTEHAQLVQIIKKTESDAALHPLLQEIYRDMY
How it was run: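 Chemiluminescence from complemented enzyme reported PPARalpha activation in cells after 6 hr of compound treatment at 37 C. The detection reagent was incubated for 60 min at room temperature, and compounds were scored as agonists.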

[19] = qHTS assay for small molecule agonists of the antioxidant response element (ARE) signaling pathway measured by Nrf2-dependant transcriptional activity - cell viability counter screen (AID 720653; active = well fitted curve in the direction sought with a large enough effect in the repeat runs; an effect the other way counts as inactive or inconclusive; note: % is set by controls: 0 for no effect and ±100 for the full control effect); conditions: ARE-bla HepG2 viability, CellTiter-Glo ATP luminescence, 16 h; active compounds read low
How it was run: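 Cytotoxicity counter screen: intracellular ATP quantified by CellTiter-Glo luminescence in the same ARE-bla HepG2 plates, after 16 h compound exposure and a 2 h beta-lactamase substrate step.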

[20] = qHTS assay for cell viability of the p53RE-bla HCT-116 cell line (AID 743292); conditions: p53RE-bla HCT-116 viability, ATP luminescence, 16 h; series mostly up to 95 µM; note: % is set by controls: 0 for no effect and ±100 for the full control effect; nearly all actives have a fitted effect of over 55% in size
How it was run: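 ATP-based luminescent viability (CellTiter-Glo, 30 min RT) after 16 h compound treatment at 37 C of p53RE-bla HCT-116 cells, seeded at 4,000 cells/well and rested 5 h before dosing.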

Cc1cc(Cl)ccc1O
inactive: Potency [1] > 92 µM | Potency [2] > 92 µM | Potency [3] > 92 µM | Potency [4] > 92 µM | Potency [5] | outcome [6] | outcome [7] | outcome [8] | Potency [9] | caspase-3 activation [10] 0.112% | outcome [11] | outcome [12] | Potency [13] | outcome [14] | outcome [15] | Potency [16] | Potency [17] | max response [18] -3.66% | max response [19] 10.4% | Potency [20]

ClCC(Cl)CCl
inactive: Potency [1] > 92 µM | Potency [2] > 92 µM | Potency [3] > 92 µM | Potency [4] > 92 µM | Potency [5] | outcome [6] | outcome [7] | outcome [8] | Potency [9] | caspase-3 activation [10] 1.26% | outcome [11] | outcome [12] | Potency [13] | outcome [14] | outcome [15] | Potency [16] | Potency [17] | max response [18] -4.72% and -1.22% | max response [19] 3.4% and -4.41% | Potency [20]

CCOP(=S)(OCC)Oc1nc(Cl)c(Cl)cc1Cl
inactive: Potency [1] > 92 µM | Potency [2] > 92 µM | Potency [3] > 92 µM | Potency [4] > 92 µM | Potency [5] | outcome [6] | outcome [7] | outcome [8] | Potency [9] | caspase-3 activation [10] 2.26% | outcome [11] | outcome [12] | Potency [13] | outcome [14] | outcome [15] | Potency [16] | Potency [17] | max response [18] 0.508% [middle of 4 runs] | max response [19] 0.0448% [middle of 4 runs] | Potency [20]

Nc1ccc([N+](=O)[O-])cc1[N+](=O)[O-]
inactive: Potency [1] > 92 µM | Potency [2] > 92 µM | Potency [3] > 92 µM | Potency [4] > 92 µM | Potency [5] | outcome [6] | outcome [7] | outcome [8] | Potency [9] | caspase-3 activation [10] -0.459% | outcome [11] | outcome [12] | Potency [13] | outcome [14] | outcome [15] | Potency [16] | Potency [17] | max response [18] -8.48% | max response [19] -10.3% | Potency [20]

CN(C)C(=O)Cl
inactive: Potency [1] > 92 µM | Potency [2] > 92 µM | Potency [3] > 92 µM | Potency [4] > 92 µM | Potency [5] | outcome [6] | outcome [7] | outcome [8] | Potency [9] | caspase-3 activation [10] -0.876% | outcome [11] | outcome [12] | Potency [13] | outcome [14] | outcome [15] | Potency [16] | Potency [17] | max response [18] -4.05% | max response [19] -21% | Potency [20]

C=CCc1cc(OC)c2c(c1)OCO2
inactive: Potency [1] > 92 µM | Potency [2] > 92 µM | Potency [3] > 92 µM | Potency [4] > 92 µM | Potency [5] | outcome [6] | outcome [7] | outcome [8] | Potency [9] | caspase-3 activation [10] 1.27% | outcome [11] | outcome [12] | Potency [13] | outcome [14] | outcome [15] | Potency [16] | Potency [17] | max response [18] 5.39% | max response [19] -2.49% | Potency [20]
